The results in this text go back to PubChem BioAssay (NCATS).

Results filed as inconclusive are left out. Unmarked numbers belong to inactive results. Calls of active or inactive are those of the source. The call rests on the fitted dose curve; in most records, active means well fitted curve in the direction sought with a large enough effect; inconclusive means small, poorly fitted or top-dose-only effect, or another doubt; inactive means no such curve, though single readings can be large; an effect the other way counts as inactive or inconclusive.

Assay [1] in a line: Primary qHTS for inhibitors of La Crosse Virus (LACV) - induced cell death in SH-SY5Y cells (AID 1508616).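 Further: top concentration of the series differs between compounds; 0% = infected DMSO wells and 100% = uninfected DMSO wells; higher means more rescue of cells from virus-induced death.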 A digest of the protocol: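 Luminescent ATP readout (ATPLite 1step, 5 min room temperature) measured rescue from LACV-induced death after 6 days of infection at 0.01 MOI; normalized to infected DMSO wells and uninfected DMSO wells.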
(In qHTS, concentration-response curves come from the screen itself.)

The target in assay [2] is Calcium and integrin-binding protein 1 (Homo sapiens) (UniProt Q99828). Description: Primary qHTS for Identification of Calcium Integrin Binding Protein 1 (CIB1) Competitor (AID 1508620).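 Further: GST tagged CIB1 binding a fluorescein labelled alphaIIb integrin peptide tracer; top concentration of the series differs between compounds; on the % scale 0 is the no-effect control and ±100 the full control effect.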 In short, it runs like this:
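Fluorescence polarization competition: CIB1-GST (1 uM final) preincubated with compound 15 min at room temperature, then FITC-labeled alphaIIb peptide (100 nM final) added for another 15 min. Polarization read at Ex 480/Em 540.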

A short description of assay [3]: Primary qHTS for small molecule stabilizers of the endoplasmic reticulum resident proteome: Secreted ER Calcium Modulated Protein (SERCaMP) assay (AID 1508630). Further: on the % scale 0 is the no-effect control and ±100 the full control effect. A digest of the protocol: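 GLuc-SERCaMP-expressing SH-SY5Y cells, pretreated 16 h with compound, are challenged with thapsigargin to empty ER calcium stores; after 4 h, coelenterazine is added directly to the medium and luminescence is imaged.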

In assay [4] the target is Protein phosphatase 1D (Homo sapiens) (UniProt O15297). Description: Rhodamine-PBP qHTS Assay for Modulators of WT P53-Induced Phosphatase 1 (WIP1) (AID 1347425). Further: % of control where 0% means no effect. In short, it runs like this: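 Read-out: Rhodamine-PBP fluorescence (ex 525/em 598 nm) for released Pi, read each minute for 11 min after adding 10 uM VEPPL-pS-QETFS; signal taken as f1 minus pre-substrate f0. Enzyme 5 nM WIP1 with 1 hr room-temperature compound preincubation.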
Sequence of Protein phosphatase 1D (Homo sapiens) (O15297 whole entry, looked up): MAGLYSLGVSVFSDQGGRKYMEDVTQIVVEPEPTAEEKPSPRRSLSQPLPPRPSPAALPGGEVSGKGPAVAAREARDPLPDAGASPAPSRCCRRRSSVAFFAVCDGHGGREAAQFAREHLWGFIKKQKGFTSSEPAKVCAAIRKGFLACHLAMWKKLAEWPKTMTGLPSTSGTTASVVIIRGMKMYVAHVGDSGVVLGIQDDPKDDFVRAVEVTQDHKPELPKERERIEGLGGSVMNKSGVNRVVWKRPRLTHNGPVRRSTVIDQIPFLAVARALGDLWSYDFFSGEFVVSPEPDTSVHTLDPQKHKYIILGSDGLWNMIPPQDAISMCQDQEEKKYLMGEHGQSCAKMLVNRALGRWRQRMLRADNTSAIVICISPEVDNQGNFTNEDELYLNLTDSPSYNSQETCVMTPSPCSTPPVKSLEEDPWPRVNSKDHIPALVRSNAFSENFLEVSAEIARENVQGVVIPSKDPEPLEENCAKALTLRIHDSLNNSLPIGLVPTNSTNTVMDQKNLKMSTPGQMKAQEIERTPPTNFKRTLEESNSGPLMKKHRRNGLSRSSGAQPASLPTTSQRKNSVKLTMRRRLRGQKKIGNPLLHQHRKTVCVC

Assay [5] shares this target. Description: RapidFire Mass Spectrometry qHTS Assay for Modulators of WT P53-Induced Phosphatase 1 (WIP1) (AID 1347424).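 Further: amount of dephosphorylated VEPPL-S-QETFS peptide product formed by WIP1.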 Further: potency means the concentration at half of the fitted maximal effect.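 On activity change, negative = inhibition: series mostly up to about 63 µM; plate controls were DMSO wells for no effect and GSK830371 inhibitor control at 10 µM for full effect.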 A digest of the protocol:
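WIP1 (10 nM final) was preincubated 1 h at room temperature with compounds in Tris-HCl pH 7.5, 30 mM MgCl2, TCEP, EGTA, BSA; 2 uM VEPPL-pS-QETFS phosphopeptide was added for 5 min, quenched with formic acid, and dephosphorylated product quantified by RapidFire MS.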

Sequence of Calcium and integrin-binding protein 1 (Homo sapiens) (Q99828 whole entry, looked up): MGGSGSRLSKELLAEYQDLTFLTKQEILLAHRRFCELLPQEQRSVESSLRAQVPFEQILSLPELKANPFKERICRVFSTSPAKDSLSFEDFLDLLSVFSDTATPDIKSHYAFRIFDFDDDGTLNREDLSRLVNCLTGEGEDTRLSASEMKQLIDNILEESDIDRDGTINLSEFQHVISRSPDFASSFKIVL

Take `COc1ccc(CN2CCN(C(c3ccc(F)cc3)c3ccc(F)cc3)CC2)c(OC)c1OC`: the Potency entry in assay [1] and in assay [2] was “inactive” each time.

As for `Cc1c(C(N)=O)cc([N+](=O)[O-])cc1[N+](=O)[O-]`, the Potency entry in assay [1], in assay [2] and in assay [3] was “inactive” in each case.

`CCN(CC)C(=O)N1CCN(C)CC1`: the outcome in assay [4] was inactive. Moreover, the Potency entry in assay [1], in assay [2] and in assay [3] was “inactive” in each case.

For the molecule `C=C(CC)C(=O)c1ccc(OCC(=O)O)c(Cl)c1Cl`, the Potency result in assay [5] and in assay [3] was “inactive” throughout. Further, the result in assay [4] was inactive.

As for `COC(=O)C1=C(C)NC(C)=C(C(=O)O[C@@H]2CCCN(Cc3ccccc3)C2)[C@@H]1c1cccc([N+](=O)[O-])c1`, in assay [4], the molecule was classed as inactive. Besides, the Potency entry in assay [1] and in assay [2] was “inactive” in each case.

In the case of `CC(=O)OCC(=O)[C@@]1(O)CC[C@H]2[C@@H]3CCC4=CC(=O)C=C[C@]4(C)[C@H]3[C@@H](O)C[C@@]21C`, the Potency entry in assay [5], in assay [1], in assay [2] and in assay [3] was “inactive” throughout.

`C[C@]12CC[C@@H]3c4ccc(O)cc4CC[C@H]3[C@@H]1C[C@@H](O)[C@@H]2O`: the call in assay [4] was inactive. The Potency entry in assay [1], in assay [2] and in assay [3] was “inactive” in each case.

For the molecule `C[C@H](CCC(=O)O)[C@H]1CC[C@H]2[C@@H]3C(=O)C[C@@H]4CC(=O)CC[C@]4(C)[C@H]3CC(=O)[C@]12C`, the result in assay [4] was inactive. The Potency entry in assay [1], in assay [2] and in assay [3] was “inactive” in each case.

For the molecule `CCCCCCc1ccc(O)cc1O`, the Potency result in assay [5], in assay [1] and in assay [2] was “inactive” throughout.

In the case of `C[C@H]1[C@H](NC(=O)/C(=N/OC(C)(C)C(=O)O)c2csc(N)n2)C(=O)N1S(=O)(=O)O` (stereo in doubt), the Potency result in assay [5], in assay [1] and in assay [2] was “inactive” throughout.

`CC(C)=CCC1C(=O)N(c2ccccc2)N(c2ccccc2)C1=O`: the Potency entry in assay [1] and in assay [3] was “inactive” each time.

As for `CC(C)(C)CC(C)(C)c1ccc(OCCOCC[N+](C)(C)Cc2ccccc2)cc1`, the call in assay [4] was inactive. The Potency entry in assay [1] and in assay [3] was “inactive” each time.

Consider `Nc1ccc(/C=C/c2ccc(N)cc2S(=O)(=O)O)c(S(=O)(=O)O)c1`, for which the activity change in assay [1] is 5.33% [at 0.0343 µM]. In assay [2], the activity change, negative = inhibition is -1.2% [at 1.07 µM].

Turning to `CC(O)C(=O)O` (configuration not stated), the Potency entry in assay [5], in assay [1] and in assay [3] was “inactive” throughout.

Take `Cc1cc2c(cc1CC(=O)c1sccc1S(=O)(=O)Nc1onc(C)c1Cl)OCO2`: the Potency result in assay [5], in assay [1], in assay [2] and in assay [3] was “inactive” in each case.

For the molecule `CC1(C)O[C@@H]2C[C@H]3[C@@H]4C[C@H](F)C5=CC(=O)CC[C@]5(C)[C@H]4[C@@H](O)C[C@]3(C)[C@]2(C(=O)CO)O1`, the Potency result in assay [5], in assay [1], in assay [2] and in assay [3] was “inactive” each time.

Turning to `NCCc1ccn[nH]1`, the molecule was classed as inactive in assay [4]. For the same molecule, the Potency entry in assay [1], in assay [2] and in assay [3] was “inactive” throughout.

As to `Cc1c(C)n(CCN(C)C)c2ccc(C(=O)OCCN(C)C)cc12`, in assay [4], the molecule was called inactive. Besides, the Potency entry in assay [1], in assay [2] and in assay [3] was “inactive” in each case.

Take `NC(=NCCCCCCN=C(N)/N=C(\N)Nc1ccc(Cl)cc1)/N=C(\N)Nc1ccc(Cl)cc1`: the Potency entry in assay [2] and in assay [3] was “inactive” each time.

For the molecule `CC(=O)OCC(=O)[C@@]1(OC(C)=O)[C@@H](C)C[C@H]2[C@@H]3C[C@H](F)C4=CC(=O)C=C[C@]4(C)[C@@]3(F)[C@@H](O)C[C@@]21C`, the Potency entry in assay [1], in assay [2] and in assay [3] was “inactive” in each case.

Regarding `Nc1ccc(C(=O)Nc2ccccc2N)cc1`, the Potency result in assay [5], in assay [2] and in assay [3] was “inactive” in each case. Moreover, the molecule was called inactive in assay [4].

Consider `Oc1ccc(Cl)cc1Sc1cc(Cl)ccc1O`, for which, in assay [5], the Potency was 31.6 µM (active). The Potency result in assay [1] and in assay [3] was “inactive” throughout.

Regarding `COc1cc(NS(C)(=O)=O)ccc1Nc1c2ccccc2nc2ccccc12`, the Potency entry in assay [1] and in assay [3] was “inactive” each time.

As to `CCCC(=O)O[C@]1(C(=O)CO)CC[C@H]2[C@@H]3CCC4=CC(=O)CC[C@]4(C)[C@H]3[C@@H](O)C[C@@]21C`, the outcome in assay [4] was inactive. The Potency result in assay [1], in assay [2] and in assay [3] was “inactive” in each case.
